# G9a inh – blocks human histone lysine methyltransferase G9a | G9a H3K9 monomethylation, AlphaScreen, 2 h | Potency, µM (top dose mostly 102 µM), most hits filed as inhibitors | 8.8% of 350,000 active; also: nearly all actives have a fitted effect of over 75% in size
#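 Using a bead-based AlphaScreen, monomethylated H3K9 product from 2 h room-temperature reactions (G9a 20 nM, peptide 500 nM, SAM 20 uM) was detected with 0.5 ug/mL rabbit anti-H3K9me1 antibody.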
# BAZ2B block – inhibitors of human BAZ2B bromodomain; 4.4% of 360,000 active; Potency, µM (top dose mostly 114 µM), most hits filed as inhibitors; AlphaScreen BAZ2B-H3K14Ac peptide displacement; also: nearly all actives have a fitted effect of over 60% in size
#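 BAZ2B 50 nM plus b-H3(5-23)K14Ac 50 nM, PBS pH 7.4/0.01% Tween-20, 30 min RT; compound added (max 110 uM), 30 min RT; streptavidin donor/Ni-chelate acceptor beads 10 ug/mL final, 20 min dark; AlphaScreen read.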
# PLK1 PBD block – PLK1 (human) polo-box domain binding inhibition; Plk1 PBD binding of FITC phosphopeptide, fluorescence polarization; Potency, µM, most hits filed as inhibitors; 2.8% of 360,000 active; also: series mostly up to about 57 µM; nearly all actives have a fitted effect of over 65% in size
# PI5P4K alpha inh – inhibitors of human PI5P4K alpha; PI5P4Kalpha enzyme, ADP-Glo luminescence, 60 min; active compounds read low; max response, %; 1.2% of 330,000 active; AID 652105; active = max response of -50% or lower; inconclusive = between -30% and -50%; inactive = -30% or higher; also: value at the top dose of about 77 µM
#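 qHTS, 1536-well: enzyme/substrate mix, compound by pin tool, 5 microM ATP final; RT 60 min; ADP-Glo reagents 1 (45 min) then 2 (30 min); luminescence.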
# HP1b binding inh – blocks HP1-beta chromodomain binding to methylated histone tails; AlphaScreen HP1-beta / biotin-H3K9me3 peptide binding; P83916; 0.56% of 390,000 active; Potency, µM (top dose mostly 114 µM), usual class: inhibitors; AID 540317; also: nearly all actives have a fitted effect of over 70% in size
#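 Compound inhibition of the preformed complex between 50 nM HP1-beta and 50 nM biotinylated H3K9me3 peptide was read by AlphaScreen. Buffer was PBS pH 7.4 with 0.01% Tween-20. Incubations ran 30 min at room temperature, with 10 ug/mL donor/acceptor beads.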
# JMJD2A Tudor inh – inhibitors of human JMJD2A Tudor domain; O75164; AlphaScreen JMJD2A-Tudor / H3K4me3 peptide binding; Potency, µM (series often up to 114 µM), hits mostly inhibitors; 4.4% of 390,000 active; AID 504339; also: nearly all actives have a fitted effect of over 50% in size
# Hits are given with their value; n = inactive; u = inconclusive; x = no result shown; [ ] = remark or other dose. Most compounds without a hit are left out; they make up all but 12% or so of the library. Unless noted, calls follow the shape of the dose curve; as a rule, active = well fitted curve in the direction sought with a large enough effect; inconclusive = small, poorly fitted or top-dose-only effect, or another doubt; inactive = no such curve, though single readings can be large; an effect the other way counts as inactive or inconclusive.
SMILES,G9a inh,BAZ2B block,PLK1 PBD block,PI5P4K alpha inh,HP1b binding inh,JMJD2A Tudor inh
O=C(c1ccc(NC(=S)NCc2ccc(Cl)cc2)cc1)N1CCCCC1,n,n,n,n,n,n
COCCn1nnnc1C(c1cccs1)N1CCN(c2cc(C)ccc2C)CC1 (stereo not drawn),n[12.7 µM],n,n,x,n,79.4µM
COc1ccc(OC)c(CNc2ncnc3c2nc2n3CCCC2)c1,n,n,x,x,n,n
O=C(O)c1cccc(-n2cccc2/C=N/O)c1,u,44.7µM,u,u,u,31.6µM
CCN(CC)S(=O)(=O)c1ccc(NC(=O)CCNC(=O)c2ccco2)cc1,u,n,n,n,n,n
CCN(CC)CCCNC(=O)c1cn(CC)c2ccc(S(=O)(=O)N3CCc4ccccc4C3)cc2c1=O,n,n,n,n,n,n
O=c1c2ccccc2n2c(=S)[nH]nc2n1-c1ccccc1,5µM,u,21µM,n,u,3.2µM
O=C(CCC(=O)c1cccs1)OCC(=O)c1ccccc1F,n,n,n,n,n,n
O=C(O)c1ccc(-n2cccc2/C=C2/SC(=O)N(CC(=O)N3CCCC3)C2=O)cc1,8.9µM,8.9µM,19µM,-59,14µM,10µM
CCOc1ccc(/C=C/C(=O)Nc2sc3c(c2C(=O)OC)CCCC3)cc1,n,n,x,x,n,n
CC1CCCC(N2CCN(S(=O)(=O)c3ccccc3)CC2)C1 (stereo not drawn),18µM,u,n,n,u,4µM
S=c1[nH]nc(COc2ccccc2)n1/N=C/c1ccccc1Cl,2.2µM,n,27µM,n,n,56µM
Cc1cccc2cc(C3CC(c4ccco4)=NN3S(C)(=O)=O)c(Cl)nc12 (stereo not drawn),x,n,n,n,n,n
CCCCn1nnnc1C(c1cc2ccccc2o1)N(C)Cc1ccc(Cl)cc1 (stereo not drawn),x,x,n,n,x,x
O=C1c2ccccc2C(=O)C1(c1ccccc1)N1CCN(c2cccc(Cl)c2)CC1,6.31µM,u,x,x,n,u
CN(C)c1ccc(C(=O)Nc2cccc(-c3nc4cccnc4s3)c2)cc1,n,n,x,x,n,n
CCCCn1c(SCC(=O)N2CCCC2)nnc1-c1ccccc1,n,n,n,n,n,n
Cc1ccc(/C=N\NC(=O)Cn2c(C)nc3ccccc32)o1,n,n,n,n,n,n
CC(C)(C)c1ccc(C(=O)CC(Sc2ccc(Cl)cc2)C(=O)O)cc1 (stereo not drawn),44.7µM,n,10.6µM,n,n,n
Cc1ccc2c(c1)sc(C)[n+]2CCCS(=O)(=O)[O-],u,n,n,n,n,n
c1ccc(CC2CCN(Cc3ccccn3)CC2)cc1,x,50.1µM,n,n,u,7.94µM
Cc1nc(SCC(=O)NC2CCS(=O)(=O)C2)c2c3c(sc2n1)CCCC3 (stereo not drawn),50µM,n,n,n,n,n
COC(=O)COc1ccc(NS(=O)(=O)c2cccc([N+](=O)[O-])c2)cc1,x,n,24µM,n,n,u
O=C(Cn1nc(-c2ccc(Cl)cc2)c2ccccc2c1=O)NCC1CCCO1 (stereo not drawn),n,n,13µM,n,u,35µM
Cc1ccc(Nc2c(-c3ccccn3)nc3ccc(C)cn23)cc1,u,x,n,n,n,45µM
SMILES,G9a inh,BAZ2B block,PLK1 PBD block,PI5P4K alpha inh,HP1b binding inh,JMJD2A Tudor inh
CCc1ccc(NC(=O)c2sc3nc4n(c(=O)c3c2C)CCC4)cc1,n,n,n,n,n,n
Nc1c(Cl)ncnc1Nc1ccc(C(=O)O)cc1,x,x,n,n,n,13µM
O=C1COC(c2ccccc2O)=NN1CCCl,x,x,n,n,x,x
Cc1ccccc1NC(=O)CN1C(=O)c2ccccc2C1=O,x,n,n,n,n,n
Cc1sc(NC(=S)NC(=O)c2ccc(C(C)(C)C)cc2)c(C#N)c1C,u,n,u,x,n,n
O=C(O)COc1ccc(C(=O)c2ccccc2)cc1,n,n,n,n,n,n
CCN(CC)CCCOC(=O)C1(c2ccccc2)CCCC1,n,n,n,n,n,n
COCCn1nnnc1C(c1ccccc1OC)N1CCN(c2ccccc2)CC1 (stereo not drawn),44.7µM,n,n,n,n,44.7µM
CCOC(=O)C1=C(C)N(CCCC(=O)O)C(=O)NC1c1ccccc1OS(=O)(=O)c1ccc([N+](=O)[O-])cc1 (stereo not drawn),x,x,n,u,n,n
Cc1ccccc1C1CC(=O)Oc2cc(O)ccc21 (stereo not drawn),n,x,17µM,n,n,n
CC1CN(C(=O)COC(=O)c2ccc(N)c([N+](=O)[O-])c2)CC(C)O1 (stereo not drawn),n,n,n,n,n,n
COc1ccc(CC(=O)NCc2n[nH]c(=S)n2C)cc1,45µM,n,n,n,n,u
COC(=O)CCCCCN1C(=O)/C(=C\c2ccncc2)SC1=S,10µM,25.1µM,n,n,u,44.7µM
COc1ccc(C(=O)N/C(=C\c2ccccc2)C(=O)NCCCn2ccnc2)cc1,n,n,n,n,n,n
CCOC(=O)c1c(NC(=S)Nc2ccc(OC)cc2)sc2c1CCCCC2,u,n,n,n,u,n
Fc1ccc(Nc2ncncc2-c2ccoc2)cc1,n[0.501 µM],x,x,x,x,x
CCC1(CC)NC(=O)N(CC(=O)NC(=O)NCc2ccccc2)C1=O,32µM,n,n,n,u,n
CN(C)CCNC(=O)CN1N=C(c2ccccc2)CCC1=O,n,n,x,x,n,n
CC(C)CC(=O)N1CCN(c2ccc([N+](=O)[O-])c(NCc3ccccc3)c2)CC1,x,x,21µM,n,u,50µM
C[C@@H](CSc1ccc(Br)cc1)CN1CC[C@H](O)CCC1=O,n[2.33 µM],n,n,n,n,n
CCOC(=O)/C=C1\CN(Cc2cc(OC)c(OC)c(OC)c2)S(=O)(=O)c2ccc(C(F)(F)F)cc21,35µM,u,n,u,n,n
COc1ccc(N2CCN(S(=O)(=O)CCNC(=O)c3c(F)cccc3Cl)CC2)cc1,n,n,x,x,n,n
O=S(=O)(c1ccc(F)cc1)c1nc(-c2ccco2)oc1Nc1ccccc1,u,n,n,n,n,n
CN1CCN(C2=Cc3ccccc3Sc3cc(F)ccc32)CC1,u,u,n,n,n,n

# Source: PubChem BioAssay
